Experimental data: PubChem BioAssay (NCATS)
Records with an inconclusive call do not appear. Entries that show only a call come without a potency. The source made the active and inactive calls. The call rests on the fitted dose curve; in most records, active means well fitted inhibition curve with a large enough effect; inconclusive means small, poorly fitted or top-dose-only effect; inactive means flat fitted curve, though single readings scatter.

These molecules were tested on TAB109 (assay: qHTS profiling for inhibitors of Plasmodium falciparum proliferation (AID 504749; further: nearly all actives have a fitted effect of over 60% in size)). Conditions: P. falciparum in erythrocytes, SYBR Green DNA, 72 h; series mostly up to 28.7 µM.
In short: (§1)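 Parasite proliferation within erythrocytes, 72 h exposure. Endpoint: SYBR Green I fluorescence after overnight lysis at room temperature. Controls: 0.29 uM artemisinin, DMSO.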
Potency means the concentration at half of the fitted maximal effect.

SMILES | Potency
C[C@H](Cn1cnc2c(N)ncnc21)OCP(=O)(O)O | inactive
N[C@@H](Cc1cc(I)c(Oc2cc(I)c(O)c(I)c2)c(I)c1)C(=O)O | inactive
CNC[C@H](O)c1ccc(O)c(O)c1 | inactive
Nc1ccc(S(N)(=O)=O)cc1 | inactive
CCCCc1ccc2nc(NC(=O)OC)[nH]c2c1 | inactive
COc1cc(OC)c(C(=O)CCCN2CCCC2)c(OC)c1 | inactive
Cc1nc(Nc2ncc(C(=O)Nc3c(C)cccc3Cl)s2)cc(N2CCN(CCO)CC2)n1 | inactive
CCN(CC)CCOc1ccc(Cc2ccccc2)cc1 | inactive
CCOC(=O)c1c(C)n(C)c2ccc(O)cc12 | inactive
Cc1cc(=O)c2c(O)c3c(O)cc(=O)c4c3c3c(cc(O)c1c23)C(C)(C)C=4O | 2.24 µM (active)
Nc1ccn([C@@H]2O[C@H](CO)[C@@H](O)C2O)c(=O)n1 (stereo partly specified) | inactive
O=C(O)c1cccnc1Nc1cccc(C(F)(F)F)c1 | inactive
CCOc1cc(CC(=O)N[C@@H](CC(C)C)c2ccccc2N2CCCCC2)ccc1C(=O)O | inactive
CC(S)C(=O)NCC(=O)O (stereo unspecified) | inactive
COCCCOc1ccnc(CS(=O)c2nc3ccccc3[nH]2)c1C (stereo unspecified) | inactive
CC(C)c1ccc2oc3nc(N)c(C(=O)O)cc3c(=O)c2c1 | inactive
COc1cc2c(cc1OC)C1CC(=O)C(CC(C)C)CN1CC2 (stereo unspecified) | inactive
CNC[C@@H](O)[C@@H](O)[C@H](O)[C@H](O)CO | inactive
O=C(NCCO[N+](=O)[O-])c1cccnc1 | inactive
CC1(C)NC(=O)N(c2ccc([N+](=O)[O-])c(C(F)(F)F)c2)C1=O | inactive
Oc1ccc(OCc2ccccc2)cc1 | inactive
Cc1ccc(NC(=O)c2ccc(CN3CCN(C)CC3)cc2)cc1Nc1nccc(-c2cccnc2)n1 | 10 µM (active)
c1ccc2[nH]c(-c3cscn3)nc2c1 | inactive

What follows are molecules tested on TAB113 in the same assay as above. Conditions: P. falciparum in erythrocytes, SYBR Green DNA, 72 h; series mostly up to 28.7 µM.
In short: as §1

SMILES | Potency
C[C@H](Cn1cnc2c(N)ncnc21)OCP(=O)(O)O | inactive
N[C@@H](Cc1cc(I)c(Oc2cc(I)c(O)c(I)c2)c(I)c1)C(=O)O | inactive
CNC[C@H](O)c1ccc(O)c(O)c1 | inactive
Cc1cc(=O)oc2cc(O)ccc12 | 1 µM (active)
Nc1ccc(S(N)(=O)=O)cc1 | inactive
CCCCc1ccc2nc(NC(=O)OC)[nH]c2c1 | inactive
COc1cc(OC)c(C(=O)CCCN2CCCC2)c(OC)c1 | inactive
Cc1nc(Nc2ncc(C(=O)Nc3c(C)cccc3Cl)s2)cc(N2CCN(CCO)CC2)n1 | inactive
CCN(CC)CCOc1ccc(Cc2ccccc2)cc1 | inactive
CCOC(=O)c1c(C)n(C)c2ccc(O)cc12 | inactive
Cc1cc(=O)c2c(O)c3c(O)cc(=O)c4c3c3c(cc(O)c1c23)C(C)(C)C=4O | 1.58 µM (active)
Nc1ccn([C@@H]2O[C@H](CO)[C@@H](O)C2O)c(=O)n1 (stereo partly specified) | inactive
O=C(O)c1cccnc1Nc1cccc(C(F)(F)F)c1 | inactive
CCC(C)(Oc1ccc(C2(c3ccc(OC(C)(CC)C(=O)O)cc3)CCCCC2)cc1)C(=O)O (stereo unspecified) | inactive
CCOc1cc(CC(=O)N[C@@H](CC(C)C)c2ccccc2N2CCCCC2)ccc1C(=O)O | inactive
CC(S)C(=O)NCC(=O)O (stereo unspecified) | inactive
COCCCOc1ccnc(CS(=O)c2nc3ccccc3[nH]2)c1C (stereo unspecified) | inactive
COc1cc2c(cc1OC)C1CC(=O)C(CC(C)C)CN1CC2 (stereo unspecified) | inactive
CNC[C@@H](O)[C@@H](O)[C@H](O)[C@H](O)CO | inactive
O=C(NCCO[N+](=O)[O-])c1cccnc1 | inactive
CC1(C)NC(=O)N(c2ccc([N+](=O)[O-])c(C(F)(F)F)c2)C1=O | inactive
Oc1ccc(OCc2ccccc2)cc1 | inactive
Cc1ccc(NC(=O)c2ccc(CN3CCN(C)CC3)cc2)cc1Nc1nccc(-c2cccnc2)n1 | 12.6 µM (active)
c1ccc2[nH]c(-c3cscn3)nc2c1 | inactive

Each molecule was assayed on TAB165 in the same assay as above. Conditions: P. falciparum in erythrocytes, SYBR Green DNA, 72 h; series mostly up to 28.7 µM.
In short: as §1

SMILES | Potency
C[C@H](Cn1cnc2c(N)ncnc21)OCP(=O)(O)O | inactive
N[C@@H](Cc1cc(I)c(Oc2cc(I)c(O)c(I)c2)c(I)c1)C(=O)O | inactive
CNC[C@H](O)c1ccc(O)c(O)c1 | inactive
Nc1ccc(S(N)(=O)=O)cc1 | inactive
CCCCc1ccc2nc(NC(=O)OC)[nH]c2c1 | inactive
COc1cc(OC)c(C(=O)CCCN2CCCC2)c(OC)c1 | inactive
Cc1nc(Nc2ncc(C(=O)Nc3c(C)cccc3Cl)s2)cc(N2CCN(CCO)CC2)n1 | 12.6 µM (active)
CN1CCC(=C2c3ccccc3CCc3sccc32)CC1 | 4.47 µM (active)
CCN(CC)CCOc1ccc(Cc2ccccc2)cc1 | inactive
CCOC(=O)c1c(C)n(C)c2ccc(O)cc12 | inactive
Cc1cc(=O)c2c(O)c3c(O)cc(=O)c4c3c3c(cc(O)c1c23)C(C)(C)C=4O | 1.78 µM (active)
Nc1ccn([C@@H]2O[C@H](CO)[C@@H](O)C2O)c(=O)n1 (stereo partly specified) | inactive
O=C(O)c1cccnc1Nc1cccc(C(F)(F)F)c1 | inactive
CCC(C)(Oc1ccc(C2(c3ccc(OC(C)(CC)C(=O)O)cc3)CCCCC2)cc1)C(=O)O (stereo unspecified) | inactive
CCOc1cc(CC(=O)N[C@@H](CC(C)C)c2ccccc2N2CCCCC2)ccc1C(=O)O | inactive
CC(S)C(=O)NCC(=O)O (stereo unspecified) | inactive
CC(C)c1ccc2oc3nc(N)c(C(=O)O)cc3c(=O)c2c1 | inactive
COc1cc2c(cc1OC)C1CC(=O)C(CC(C)C)CN1CC2 (stereo unspecified) | inactive
CNC[C@@H](O)[C@@H](O)[C@H](O)[C@H](O)CO | inactive
O=C(NCCO[N+](=O)[O-])c1cccnc1 | inactive
CC1(C)NC(=O)N(c2ccc([N+](=O)[O-])c(C(F)(F)F)c2)C1=O | inactive
Oc1ccc(OCc2ccccc2)cc1 | inactive
Cc1ccc(NC(=O)c2ccc(CN3CCN(C)CC3)cc2)cc1Nc1nccc(-c2cccnc2)n1 | 11.2 µM (active)
c1ccc2[nH]c(-c3cscn3)nc2c1 | inactive
